Screening results from PubChem.
sPLA2-III inh: Inhibits HGIII-sPLA2 liposome hydrolysis, primary screen; Q9NZ20; QFRET BODIPY PC-A2 liposome hydrolysis, fluorescence; inhibition, % at 12.2 µM; 370,000 compounds, 0.56% hits; AID 743126;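 active means inhibition above mean plus 3 SD of compounds lying within the high and low control bounds, cut at about 19% in these data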;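 further: 0% = median of test compound wells and 100% = no enzyme DMSO wells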
PLCg1 inh: PLC-gamma1 (human) inhibition, primary screen | AID 720700 | 370,000 compounds, 0.84% hits | purified PLC-gamma1, fluorogenic substrate, fluorescence | P19174 | inhibition, % at 12.2 µM; in the data active means inhibition above about 9.5%
proKLK7 act: proKLK7 (human) activation, primary screen. P49862. purified proKLK7, EDANS-DABCYL substrate fluorescence; 100% is mature enzyme control, 0% vehicle. activation, % at 7 µM. 370,000 compounds, 0.9% hits. AID 652039;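 active means activation above the mean of all tested compounds plus 3 SD, computed per campaign excluding outliers beyond control limits, cut at about 13% in these data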
ADAM17 inh: ADAM17 inhibition, QFRET primary screen | P78536 | 370,000 compounds, 0.83% hits | inhibition, % at 6.95 µM | recombinant ADAM17, EDANS/DABCYL FRET peptide cleavage;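 active means inhibition above the mean of compounds lying between control limits plus 3 SD, set per campaign, cut at about 8.5% in these data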;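 further: 0% = DMSO-only wells as the low control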
PLCb3 inh: blocks human PLC-beta3 enzyme activity | Q01970 | Purified PLC-beta3, fluorogenic substrate, fluorescence | 370,000 compounds, 0.18% hits | inhibition, % at 12.2 µM; in the data active means inhibition above about 11%;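 further: 0% = median of compound wells on plate and 100% = full blocker control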
ADAM10 inh: ADAM10 inhibition, QFRET primary screen. O14672. recombinant ADAM10, EDANS/DABCYL FRET peptide cleavage, 3 h. inhibition, % at 7 µM. 370,000 compounds, 0.62% hits;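 active means inhibition above a per-campaign cutoff equal to the mean of compounds falling between control-based bounds plus 3 SD, cut at about 20% in these data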;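 further: 0% = DMSO wells while the 100% control is not disclosed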
ADAM10 confirm: human ADAM10 inhibition, confirmation | shares compounds with ADAM10 inh | ADAM10 QFRET peptide cleavage, EDANS fluorescence | inhibition, % at 6.95 µM | 2,100 compounds, 1% hits | AID 743208;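 active means inhibition above about 20% chosen separately for each screening run, limit read from the data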;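 further: 0% = DMSO wells and 100% = marimastat wells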
ADAM17 ctr: inhibits human ADAM17 in ADAM10 exosite counter-screen. shares compounds with ADAM10 inh. ADAM17 QFRET peptide cleavage, EDANS fluorescence. inhibition, % at 6.95 µM. 2,100 compounds, 0.5% hits;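 active means mean triplicate inhibition above the solvent-only control wells' mean plus 3 SD, cut at about 12% in these data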;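 further: 0% = DMSO wells and 100% = marimastat wells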
ADAM10 counter: counter-screen for ADAM17 exosite inhibitors: inhibitors of human ADAM10; shares compounds with ADAM17 inh; inhibition, % at 6.95 µM; AID 743256; recombinant ADAM10, EDANS/DABCYL FRET peptide cleavage, 3 h; 2,900 compounds, 47% hits;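 active means mean inhibition over the triplicate runs exceeds the activity threshold set in the earlier primary screen, cut at about 20% in these data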;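 further: 0% = DMSO wells and 100% = marimastat wells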
ADAM17 confirm: human ADAM17 inhibition, confirmation. shares compounds with ADAM17 inh. 2,900 compounds, 65% hits. recombinant ADAM17, EDANS/DABCYL QFRET peptide cleavage. inhibition, % at 6.95 µM;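 active means mean inhibition across replicates above the hit cutoff set in the primary screen, cut at about 8.5% in these data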;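 further: 0% = DMSO wells and 100% = marimastat wells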
Numbers without * were called inactive; . = no result shown. Only some compounds are listed: those with a hit (about 3.4% of all), similar ones and a draw of the others.

SMILES	sPLA2-III inh	PLCg1 inh	proKLK7 act	ADAM17 inh	PLCb3 inh	ADAM10 inh	ADAM10 confirm	ADAM17 ctr	ADAM10 counter	ADAM17 confirm
COC(=O)C1=C(c2ccc(OC)c(OC)c2)C[C@@H]2CC[C@H]1N2C(=O)NCCOc1ccccc1Cl	2	-2	1	-3	-2	-2	.	.	.	.
Cn1cc(P(=S)(c2ccccc2)c2ccccc2)c2ccccc21	3	7	.	7	9	14	.	.	.	.
COC(=O)C1=C(c2ccc(Cl)c(C(F)(F)F)c2)C[C@@H]2CC[C@H]1N2C(=O)N1CCC(O)(c2ccc(Cl)cc2)CC1	-15	2	0	9.5*	2	19	.	.	16	8.8*
O=C1NCN(c2ccccc2)C12CCN(C(c1cccc3ccccc13)c1nnnn1Cc1ccccc1)CC2 (centres undefined)	-4	0	0	9.9*	-1	21*	11	4	41*	17*
COC(=O)C1=C(c2ccc(-c3ccccc3)c(F)c2)C[C@@H]2CC[C@H]1N2C(=O)NCCO	0	5	0	1	5	7	.	.	.	.
COc1cccc(NP(=O)(Oc2ccccc2Cl)Oc2ccccc2Cl)c1	-37	2	0	10*	0	23*	8	3	45*	18*
COC(=O)C1=C(c2ccc(F)cc2OCc2ccccc2)C[C@@H]2CC[C@H]1N2C(=O)NCc1ccc(C(F)(F)F)cc1	-12	1	0	11*	3	17	.	.	36*	21*
O=C(O)c1cc(S(=O)(=O)N2CC3CC(C2)c2cccc(=O)n2C3)ccc1F (centres undefined)	-9	0	0	-3	0	-5	.	.	.	.
O=C(c1ccccc1F)c1cn(CC(=O)N2CCCC2)c2ccccc12	1	4	0	0	4	10	.	.	.	.
CC[C@]12CCN(CC3(O)CC3)[C@H](Cc3ccc(O)cc31)C2(C)C	6	-2	0	-3	1	-7	.	.	.	.
O=c1c(C=NCc2cccs2)c(O)n(C2CCCCC2)c(=O)n1C1CCCCC1	8	5	0	3	10	4	.	.	.	.
COC(=O)C1=C(c2ccc(-c3ccccc3)c(F)c2)C[C@@H]2CC[C@H]1N2C(=O)NCCOc1ccccc1Cl	-10	7	0	17*	0	28*	7	2	28*	17*
COC(=O)C1=C(c2ccccc2OCc2ccccc2)C[C@@H]2CC[C@H]1N2C(=O)NCCc1ccc(F)cc1	-14	4	1	10.0*	4	21*	4	2	16	7
CCCNC(=O)N1[C@H]2CC[C@@H]1C(C(=O)OC)=C(c1ccc(-c3ccccc3)c(F)c1)C2	-12	4	0	16*	4	26*	0	0	19	10*
O=C1NCN(c2ccccc2)C12CCN(C(c1cccs1)c1nnnn1-c1ccc3c(c1)OCCO3)CC2 (centres undefined)	-8	0	0	9.0*	4	20	.	.	29*	13*
COC(=O)C1=C(c2cc3ccccc3s2)C[C@@H]2CC[C@H]1N2C(=O)NCc1ccc(C(F)(F)F)cc1	-23	1	0	12*	2	24*	6	2	15	12*
O=C1NCN(c2ccccc2)C12CCN(C(c1ccnc3ccccc13)c1nnnn1Cc1ccccc1)CC2 (centres undefined)	-2	4	0	-4	4	-11	.	.	.	.
COc1cccc(C(=O)NCCN2CCC3(CC2)C(=O)NCN3c2ccccc2)c1	7	2	0	-5	1	-5	.	.	.	.
COC(=O)C1=C(c2cc3ccccc3s2)C[C@@H]2CC[C@H]1N2C(=O)NCC1CC1	1	3	0	-1	1	1	.	.	.	.
CCc1ccc(NP(=O)(Oc2ccccc2F)Oc2ccccc2F)cc1	-35	0	1	12*	-4	26*	6	2	35*	20*
N=C(N)c1c(O)n(C2CCCCC2)c(=O)n(C2CCCCC2)c1=O	2	3	0	9.6*	-3	17	.	.	52*	24*
O=c1[nH]c2ccccc2n1C1CCN(C(c2nnnn2-c2ccc3c(c2)OCCO3)C2CC2)CC1 (centres undefined)	6	1	0	1	3	-3	.	.	.	.
COC(=O)C1=C(c2ccc(F)cc2OCc2ccccc2)C[C@@H]2CC[C@H]1N2C(=O)NCc1ccccc1OC	-11	9	0	15*	4	28*	4	2	21*	13*
CCOC(=O)[C@@H]1[C@H]2COc3ccc(Br)cc3[C@H]2N2C(=O)N(c3cccc(C)c3)C(=O)[C@]12C	-10	-1	0	9.3*	-1	23*	.	.	30*	19*
C[C@H](NC(=O)OCc1ccccc1)[P+](=O)O	-1	2	0	1	5	1	.	.	.	.
SMILES	sPLA2-III inh	PLCg1 inh	proKLK7 act	ADAM17 inh	PLCb3 inh	ADAM10 inh	ADAM10 confirm	ADAM17 ctr	ADAM10 counter	ADAM17 confirm
O=C(c1ccccc1F)c1cn(CC(=O)N2CCOCC2)c2ccccc12	10	3	0	8.6*	6	-10	.	.	3	3
COC(=O)C1=C(c2ccc(OC(F)(F)F)cc2)C[C@@H]2CC[C@H]1N2C(=O)N1CCc2cc(OC)c(OC)cc2C1	0	-3	0	-2	-10	-13	.	.	.	.
COC(=O)C1C(c2ccccc2)CC2CCC1N2C (centres undefined)	-1	-1	0	-2	-1	-1	.	.	.	.
N#Cc1ccc2nc(-c3ccc(CN4CCC(n5nnc6ccccc65)CC4)cc3)c(-c3ccccc3)nc2c1	6	-11	-2	-13	-111	-49	.	.	.	.
O=c1[nH]c2ccccc2n1C1CCN(C(c2ccccc2)c2nnnn2-c2ccc3c(c2)OCCO3)CC1 (centres undefined)	-12	0	0	11*	-3	18	.	.	38*	23*
COC(=O)C1=C(c2ccc(Cl)c(C(F)(F)F)c2)C[C@@H]2CC[C@H]1N2C(=O)N1CCCC1	0	-2	1	-4	0	1	.	.	.	.
